The list is not random: actives were taken first. Their share in the collection is about 10%.
HPGD inh: inhibitors of human 15-hydroxyprostaglandin dehydrogenase (HPGD). P15428. purified HPGD, NADH fluorescence kinetic, PGE2 substrate. Potency, µM, without a hit: at the top dose activity change, negative = inhibition, most hits filed as inhibitors. 4.3% of 150,000 active. AID 894; further: potency means the concentration at half of the fitted maximal effect
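20 nM HPGD preincubated 15 min at room temperature with compound in 50 mM Tris-HCl pH 8, 0.01% Tween 20. Started with 1 mM NAD+ and 30 uM prostaglandin E2; NADH fluorescence (360/450 nm) read 5 times over 30-s intervals, last minus first.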
Luc counter: Kinase-Glo luciferase inhibition (counter-screen); Q27757; Kinase-Glo luciferase, ATP luminescence, 8 min; Potency, µM (doses to about 38.3 µM), inactives show at the top dose activity change, negative = inhibition, actives largely listed as inhibitors; 0.28% of 200,000 active; active means well fitted inhibition curve with a large enough effect; inconclusive means small, poorly fitted or top-dose-only effect; further: potency means the concentration at half of the fitted maximal effect; nearly all actives have a fitted effect of over 60% in size
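Kinase-Glo luciferase light output from ATP and luciferin was measured with 10 uM ATP, within the enzyme's linear range. Buffer: 50 mM imidazole pH 7.2, 50 mM KCl, 7 mM MgCl2, 0.01% Tween 20, 0.05% BSA; luminescence read after 8 min at ambient temperature.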
PNC assembly inh: inhibitors of perinucleolar compartment assembly. activity change (PNC), negative = inhibition, % at 10 µM. 3.1% of 140,000 active. PC3M PTB-GFP, PNC prevalence imaging, 16 h; active compounds read low;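 active means readout at or below -70, meaning at least 70% loss of cells showing the perinucleolar compartment, a nuclear body marking cancer cells; inconclusive means readout between -30 and a set limit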;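 further: plate controls were DMSO wells for no effect and camptothecin positive control wells for full effect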
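PC3M cells stably expressing PTB-GFP, 750–1000 cells/well, treated 16 h at 37 °C with compound (23 nl of library stock), in duplicate. After paraformaldehyde fixation and Hoechst stain, imaged at 20x; PNC prevalence scored by image analysis.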
Lamin A splicing: changes lamin A minigene splicing in HeLa cells; 0.01% of 200,000 active; Potency, µM (highest dose often 46.1 µM), inactives show at the top dose ratio change, negative = inhibition, usual class: inhibitors; HeLa LMNA splicing GFP/RFP minigene ratio, 48 h; active means well fitted inhibition curve with a large enough effect in the signal ratio, with a control signal flat, not every such curve was filed as active; inconclusive means small, poorly fitted or top-dose-only effect, or effect the other way, or a change in a side signal; the % refers to the signal ratio; further: potency means the concentration at half of the fitted maximal effect
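S3 HeLa stable clones carrying a lamin A-EGFP splicing minigene plus DsRed2 were seeded at 600 cells/well in Opti-MEM with 2% FBS, pin-dosed and incubated 48 h at 37°C. Acumen cytometry (488 nm) gave the GFP/RFP total-intensity ratio.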
IMPase cell inh: cell-permeable inhibitors of inositol monophosphatase (IMPase); inhibition (IP1 accumulation), % at 46.1 µM; 120,000 tested, under 10 active; CHO-M1 cells, IP1 accumulation, HTRF TR-FRET ratio; active means well fitted curve in the direction sought with a large enough effect in the signal ratio, not every such curve was filed as active; inconclusive means small, poorly fitted or top-dose-only effect, or a change in a side signal; inactive means no such curve, though single readings can be large or run the other way; the % refers to the signal ratio;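 further: cells stimulated with carbachol in lithium chloride buffer; plate controls were DMSO basal wells for no effect and reference inhibitor wells for full effect; higher means more IMPase inhibition seen as more IP1 and lower FRET ratio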
Target sequence (P97697 whole entry, looked up): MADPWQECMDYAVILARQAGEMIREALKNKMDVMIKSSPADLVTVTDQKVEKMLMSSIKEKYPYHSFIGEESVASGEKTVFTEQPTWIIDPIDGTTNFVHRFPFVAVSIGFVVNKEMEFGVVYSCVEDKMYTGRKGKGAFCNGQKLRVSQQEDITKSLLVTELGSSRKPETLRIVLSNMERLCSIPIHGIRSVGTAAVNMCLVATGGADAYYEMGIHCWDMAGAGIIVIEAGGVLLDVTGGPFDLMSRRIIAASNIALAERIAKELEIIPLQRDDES
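Measured: the HTRF emission ratio (665/620 nm) plus the 620 nm donor channel, each fitted to the Hill equation to give AC50. Cells were CHO-M1 given compounds up to 46 uM and a 30 min carbachol stimulation at 37C.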
ALDH1A1 inh: blocks purified human ALDH1A1 activity | P00352 | Purified ALDH1A1, NADH fluorescence, propionaldehyde substrate | Potency, µM (series often up to 75.3 µM), without a hit: at the highest dose activity, negative = inhibition, actives largely listed as inhibitors | 7.3% of 220,000 active;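 further: potency means the concentration at half of the fitted maximal effect; plate controls were no enzyme wells and a reference inhibitor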
Target sequence (P00352 whole entry, looked up): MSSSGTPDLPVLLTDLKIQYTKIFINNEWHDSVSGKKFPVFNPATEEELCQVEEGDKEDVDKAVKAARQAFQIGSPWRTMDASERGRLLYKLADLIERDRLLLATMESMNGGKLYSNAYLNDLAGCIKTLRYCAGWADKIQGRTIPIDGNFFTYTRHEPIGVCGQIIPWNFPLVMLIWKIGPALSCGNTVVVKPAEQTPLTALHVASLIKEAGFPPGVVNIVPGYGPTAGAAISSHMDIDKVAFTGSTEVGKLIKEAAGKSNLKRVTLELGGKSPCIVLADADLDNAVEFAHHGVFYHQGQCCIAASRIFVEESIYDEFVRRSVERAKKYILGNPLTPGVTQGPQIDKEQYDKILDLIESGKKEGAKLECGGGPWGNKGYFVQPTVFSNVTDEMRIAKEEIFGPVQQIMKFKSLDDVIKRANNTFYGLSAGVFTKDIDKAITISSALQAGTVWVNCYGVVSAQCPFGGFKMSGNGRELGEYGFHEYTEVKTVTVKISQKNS
* marks the source's active call; other numbers are inactive results; ? = inconclusive; nt = no result given; [ ] = another dose, or the depositor's remark. Unless noted, the call rests on the fitted dose curve; in most records, active means well fitted inhibition curve with a large enough effect (not every such curve was filed as active); inconclusive means small, poorly fitted or top-dose-only effect, or another doubt; inactive means no such curve, though single readings can be large or run the other way. Unless noted, on the % scale 0 is the no-effect control and ±100 the full control effect.

SMILES	HPGD inh	Luc counter	PNC assembly inh	Lamin A splicing	IMPase cell inh	ALDH1A1 inh
Cc1ccc(NC(=O)COC(=O)CCC(=O)c2ccc(C(C)(C)C)cc2)c([N+](=O)[O-])c1	-21%	0%	14	10%	nt	0.5µM*
COc1ccc(N=CC2=C(O)c3ccccc3C2=O)c(OC)c1	-21%	4.5µM*	?	3%	3	?
Cn1c(O)c(N=N/C(=N/c2ccccn2)c2ccccn2)c2cc(Br)ccc21	22µM*	-6%	nt	nt	nt	14µM*
COc1ccc(-c2nc3c(c4c2C[C@H](c2ccccc2)OC4)CN(C(=O)NCCc2c[nH]c4ccccc24)CC3)c(C)c1	-4%	-5%[7.66 µM]	nt	5%[9.22 µM]	nt	0%[13.5 µM]
COc1ccc2nc(NC(=O)c3cc(C)oc3C)sc2c1	?	13µM*	103	7%	-10	-8%
Fc1ccccc1CSc1nnc(-c2ccccc2)o1	10µM*	-3%	?	12%	16	-13%
O=C(NCc1cccnc1)c1cc(S(=O)(=O)N2CCCCC2)ccc1Cl	-7%	-1%	62	-9%	-6	20µM*
N#CC1=C2SCN(c3ccc(F)cc3)CN2C(=O)CC1c1cccc(F)c1 (centres undefined)	5.6µM*	-2%	29	-5%	-6	1.9µM*
CCCc1cc(=O)[nH]c(SCc2nc(-c3ccccc3F)no2)n1	nt	nt	nt	-3%[46 µM]	nt	nt
O=c1c2c3nc4ccccc4nc3n(/N=C/c3ccco3)c2ncn1CCC1=CCCCC1	-16%	-4%	?	-8%	5	25µM*
O=C(CSc1ncnc2ccccc12)NCCc1ccccc1	nt	-5%	nt	nt	nt	0%
COc1ccc(-c2ccc(=O)n(CC(=O)Nc3cc(OC)ccc3OC)n2)cc1	nt	nt	nt	-3%[46 µM]	nt	nt
CCOC(=O)N1CCN(C(=O)CN(c2ccc(C)cc2C)S(=O)(=O)c2ccccc2)CC1	nt	nt	nt	nt	0	nt
O=C(N/N=C/c1c[nH]c2ccccc12)c1[nH]c2ccc(Br)cc2c1-c1ccccc1	?	5%	-112*	?	-1	?
Cc1ccccc1Nc1nc(N)nc(-c2oc3ccccc3c2C)n1	nt	nt	nt	nt	nt	2%
O=C1CC(N2CCN(c3ccccn3)CC2)C(=O)N1CC(c1ccccc1)c1ccccc1 (centres undefined)	-27%	-1%	-28	?	-3	3.2µM*
Cc1ccc(-c2nn(-c3ccccc3)cc2C2SCC(=O)N2Cc2ccccc2)o1 (centres undefined)	?	0%	-27	-4%	5	28µM*
COC(=O)c1ccc(CNC(=O)c2cc3ccccc3oc2=O)cc1	nt	-2%	nt	2%[46 µM]	nt	-6%
Cc1ccc2nc(SCC(=O)NCc3cccs3)c(C#N)cc2c1	-13%	-1%	-25	16%	?	7%
Cn1cnnc1SCC(=O)Nc1ccc2nc(SCc3cccc4ccccc34)sc2c1	-17%	-5%	?	?	-5	14µM*
COCCn1c(SCc2c(F)cccc2Cl)nc2c1c(=O)[nH]c(=O)n2C	-20%	1%	?	?	3	25µM*
Cc1ccc(Oc2ccccc2/C=N/O)cc1	-29%	-3%	14	?	14	0%
COc1ccccc1NS(=O)(=O)c1cc(NC(=O)c2sccc2C)ccc1N1CCCC1	nt	5%	nt	-21%[46 µM]	nt	10µM*
O=C(Nc1ccccn1)C1CCN(S(=O)(=O)c2cccc3nonc23)CC1	-16%	-4%	7	-1%	11	28µM*
Cc1ccccc1Nc1nc(N)c2ccccc2n1	nt	13µM*	nt	?	nt	-3%
SMILES	HPGD inh	Luc counter	PNC assembly inh	Lamin A splicing	IMPase cell inh	ALDH1A1 inh
O=C(CN1C(=O)S/C(=C\C=C\c2ccccc2)C1=O)Nc1cccc(O)c1	-23%	-3%	-18	?	5	32µM*
O=C(CCN1CCCCC1)N1CCc2c([nH]c3ccccc23)[C@H]1c1cccnc1	-6%	-2%[7.66 µM]	nt	nt	nt	12%[13.5 µM]
C=C(C(C)=O)C(O)c1ccc(C(F)(F)F)cc1 (centres undefined)	-6%	2%	nt	nt	nt	1%
CCN(CC)CCCNC(=O)c1ccc(Cc2nc3ccccc3[nH]2)cc1	-4%	-1%	nt	nt	nt	0%
FC(F)(F)c1ccc(N2CCN(c3ncnc4c3nnn4Cc3ccccc3Cl)CC2)cc1	?	2%	4	1%	8	?
NC(Cc1ccccc1)=NCC(=O)O	-5%	-4%[7.66 µM]	nt	nt	nt	-7%[13.5 µM]
COCCn1nnnc1CN1CCC(NC(=O)c2ccc(Br)cc2)CC1	-11%	1%	-100*	-7%	11	5%
Cc1c(C(=O)N2CCN(CCc3ccccc3)CC2)oc2ccccc12	-4%	0%	?	-1%	-3	14µM*
COc1ccc2c(C)cc(C)nc2n1	-4%	-6%[7.66 µM]	nt	nt	nt	7%[13.5 µM]
O=C(NCCC1=CCCCC1)C(=O)NCC1OCCCN1S(=O)(=O)c1cc(F)ccc1F (centres undefined)	nt	-1%	nt	-5%[46 µM]	nt	-17%
COc1cccc(C(=O)CC2c3c(c(Br)c4c(c3OC)OCO4)CCN2C)c1 (centres undefined)	?	-1%	nt	nt	nt	7.9µM*
CCN(C(=O)c1cc(S(=O)(=O)N2CCCC2)cn1C)c1ccc(OC)cc1	nt	nt	nt	0%[46 µM]	nt	nt
Cc1cc(/C=N/NC(N)=S)c(C)n1-c1ccc(Cl)cc1	-12%	1%	84	-3%	nt	32µM*
CCCn1nc(C(=O)NCc2ccccn2)c2ccccc2c1=O	-4%	-4%	15	7%	-3	10µM*
Cc1ccc(CNC(=O)CN(C)S(=O)(=O)c2ccc(Br)s2)cc1	nt	nt	nt	nt	0	nt
COc1cc(OC)cc(-c2nc(-c3ccccc3OC)no2)c1	-13%	-3%	11	-2%	-8	-5%
CCCNC(=O)c1ccc2c(c1)ncn2-c1cc(C)cc(C)c1	nt	1%	nt	nt	nt	2%
CNC(=O)CSCc1c(Cl)cccc1Cl	-17%	0%	41	6%	3	9%
O=C1S/C(=C\c2ccc(N3CCOCC3)o2)C(=O)N1c1ccccc1	nt	-4%	nt	nt	nt	0.89µM*
CN(C)c1ccc(/C=C(\C#N)c2ccccn2)cc1	-22%	7.9µM*	13	?	nt	9.5µM*
O=C(NC1CCCC1)c1ccc(CNc2c(N3CCOCC3)c(=O)c2=O)cc1	7.9µM*	-1%	-8	11%	4	5%
Fc1ccccc1Cn1nnc2c(NCc3ccccn3)ncnc21	-21%	0%	28	-3%	6	?
CCS(=O)(=O)c1ccc2oc(SCC(=O)NC34CC5CC(CC(C5)C3)C4)nc2c1	-13%	2%	-26	-19%	5	0%
O=C(Nc1ccc(Br)c2cccnc12)c1cccc2ccccc12	nt	nt	nt	nt	3	nt
CCOc1ccc(Br)cc1/C=N/O	11µM*	10%	-19	7%	14	-1%
COc1ccc(/C=N/NC(=O)c2cccc([N+](=O)[O-])c2)cc1OS(=O)(=O)c1ccc(C)cc1	-22%	6%	7	17%	11	13µM*
O=C1C2C3C=CC(CNS(=O)(=O)c4ccccc4)(O3)C2C(=O)N1c1ccc(Cl)cc1 (centres undefined)	22µM*	0%	-19	-2%	nt	0.63µM*

Compound activity: PubChem BioAssay, National Center for Advancing Translational Sciences (NCATS)
